Screen size: about 38,000 compounds; about 1,200 (3.2%) showed an effect of 50% or more. The median lay at about -58%. The sample holds strong results, similar compounds and a random draw of the others, so the mix is not that of the screen.
Tested on: Plasmodium falciparum
Test: Calibr Malaria Delayed Death Assay SOP
Format: functional, organism-based
Set-up: scale not given: in the data most compounds retested in dose-response had high values
Details: concentration 4.99e-06 (unit not given; other assays of the set use mol/L)

| SMILES | Percent Effect [%] |
| --- | --- |
| CN(Cc1cccnc1)Cc1cncc2c1CCN(c1ccccn1)C2.Cl.Cl.Cl | -32.27 |
| COc1cccc(OCC(=O)N(C)c2cccnc2)c1 | -135.2 |
| O=C(Cc1ccsc1)N1Cc2nc(CN3CCCCC3)oc2C1.O=C(O)C(F)(F)F | -52.68 |
| Cc1noc(C(C)C)c1C(=O)N1CCOCC1CC(=O)c1ccco1 (stereo not given) | -42.91 |
| O=C(O)Cn1ccc(=O)c2cc(Cl)ccc21 | -122.9 |
| Cc1ccc(CN(Cc2ccccn2)C(=O)[C@H]2CC[C@@H](N)C2)s1 | -62.59 |
| CC(C)OC(=O)N1CCC(c2nnc(Cn3ccnc3)n2C)CC1 | -243.5 |
| Fc1cccc(C2(CNC3CCSC3)CCOCC2)c1 (stereo not given) | -47.45 |
| COc1cccc2c1ccn2CC(=O)Nc1nc[nH]n1 | -178.4 |
| CC1(C)CC(N(Cc2ccncc2)Cc2cccnc2)CC(C)(C)N1.O=C(O)CC(O)(CC(=O)O)C(=O)O | 22.16 |
| COC(=O)CNC(=O)CCCn1cnc2ccccc2c1=O | -30.86 |
| Cc1ncc(C(=O)N2CCCCC2c2nc3cc(F)ccc3[nH]2)c(O)n1 (stereo not given) | -22.18 |
| N[C@H]1CN(S(=O)(=O)c2cccnc2)C[C@@H]1C1CC1 | -65.5 |
| Cc1noc(CN(C)CC2CCCN(CCc3ccc(Cl)cc3)C2)n1 (stereo not given) | -81.63 |
| Cc1ccc(N2CC[C@H]3C[C@H](C(=O)NCc4ccco4)O[C@H]3C2)nn1.O=C(O)C(F)(F)F | -18.7 |
| CSc1ncn(-c2nc(NC3CC3)nc(N(C)C)n2)n1 | -74.3 |
| COc1cc(C)sc1C(=O)NCCC(=O)N(C)c1ccccc1 | 32.05 |
| CC(NCc1cnc(C2CCC2)s1)c1ccccc1-n1cccn1 (stereo not given) | -47.47 |
| Cc1cc(C)c2cc(CNCc3cccnc3)c3nn(C)c(=O)n3c2c1 | 28.22 |
| CCNC(=O)[C@@H]1C[C@@H](NC(=O)c2cnc[nH]c2=O)CN1Cc1ccsc1 | -128.1 |
| Cc1ccc(C(=O)N2CCC3(CCN3Cc3ccc(F)cc3)C2)cn1.O=C(O)C(F)(F)F (stereo not given) | -82.72 |
| COc1ccccc1CN1C[C@@H]2COC[C@]2(COc2cccnc2)C1.O=C(O)C(F)(F)F.O=C(O)C(F)(F)F | 52.99 |
| CCCN(Cc1cccnc1)C1CC(C)(C)NC(C)(C)C1.O=C(O)CC(O)(CC(=O)O)C(=O)O | 76.54 |
| CC(Cn1cccn1)NCc1csc(Cc2ccccc2)n1 (stereo not given) | 5.726 |
| CC1(C(=O)NCCN2CCCCC2)CCCN1C(=O)c1ccccc1 (stereo not given) | -16.7 |
| CS(=O)(=O)N1CCC2(CC1)CN(CC1CCOC1)c1ccccc12.O=C(O)C(F)(F)F (stereo not given) | -57.4 |
| CC(C)n1cc(N2CC(C(=O)N3CCc4ccccc4C3)CC2=O)cn1 (stereo not given) | -62.91 |

| SMILES | Percent Effect [%] |
| --- | --- |
| CCCn1ncc(CN(Cc2cccnc2)Cc2ccsc2)c1C | -140.4 |
| CCn1nc(C)c2ccn(CC(=O)NCCN3CCCCC3)c(=O)c21 | -46.75 |
| Cc1ccc(C(C(=O)NCCN2CCC(CO)CC2)N(C)C)cc1 (stereo not given) | -10.34 |
| c1cc(-c2cscn2)cc(N2CCC(NCCc3cccs3)CC2)c1 | 23.18 |
| O=C(O)C(F)(F)F.O=C(c1ccc(O)cc1)N1C[C@@H]2OCCN(c3ncccn3)[C@@H]2C1 | 6.308 |
| CN(CC1(CO)CCC1)C(=O)c1cc(COc2ccccc2F)[nH]n1 | -88.13 |
| O=C(O)CCNC(=O)C1(c2cccc(Br)c2)CCOCC1 | -140.1 |
| CC(C)C(C(=O)N1CCCN(c2cccnn2)CC1)n1cncn1 (stereo not given) | -14.43 |
| O=C(NCCc1coc(-c2ccccc2)n1)NC1CC1 | -110.7 |
| CN(C)CCn1ccnc1C1CCCN(c2ncc(Cl)cc2F)C1 (stereo not given) | 35.69 |
| CC(C(=O)Nc1cccc(Cl)c1)N1CCN(Cc2ncc[nH]2)CC1 (stereo not given) | 12.72 |
| O=S(=O)(NC[C@H]1C[C@@H]2CCN1C[C@@H]2CN1CCCC1)c1ccc(Cl)cc1 | 89.33 |
| Cc1cc(F)ccc1N1CCCC(NC(=O)CCCn2ccnc2)C1 (stereo not given) | -46.83 |
| OC1CCN(c2ccnc(NCCc3ccccc3Cl)n2)CC1 | -52.91 |
| CC(N)Cc1ccccc1Sc1ccccc1.O=C(O)/C=C\C(=O)O (stereo not given) | 77.8 |
| Cc1cc2n(n1)CC(CNC1CCN(C(=O)C3CC3)CC1)CN2 (stereo not given) | -153 |
| COc1cccc(CN2CCCCCC2c2sccc2C)c1O (stereo not given) | -12.07 |
| CN1CCCC2(CCN(S(=O)(=O)c3ccc(-c4cnco4)s3)C2)C1=O (stereo not given) | -20.09 |
| CC(C)CNC(=O)c1cn(C)c(=O)c2ccccc12 | -112.9 |
| COc1ccc(-c2ccccc2CCN)c(OC)c1OC | 81.6 |
| O=C(CN1CCOCC1)Nc1ncc(Br)cc1Br | -123.1 |
| O=C(NCCn1cccc1)C(c1ccccc1)N1CCCC1 (stereo not given) | 54.29 |
| CCC1CN(CC(=O)NCCN2CCCC2)c2ccccc2S1 (stereo not given) | 62.37 |
| Cc1cc2n(n1)CC(CNC1CCN(Cc3ccccn3)CC1)CN2 (stereo not given) | -56.82 |
| NC1CCCc2nc(-c3ccccc3)ncc21 (stereo not given) | -87.16 |
| COC(=O)c1cccn1C1CCN(C(=O)c2ccc(C)cc2O)CC1 | -37.36 |
| CC/N=c1\nc(NCC)nc2n1C(O)(Nc1cc(Cl)ccc1Cl)CS2 (stereo not given) | -3.589 |

| SMILES | Percent Effect [%] |
| --- | --- |
| COc1cc(CCC(=O)NC(C)C)ccc1OCC(F)(F)F | -88.73 |
| Cc1cccc(CN2CCC(NCC3CNc4cc(C)nn4C3)CC2)c1 (stereo not given) | 85.82 |
| c1ccc2c(c1)cnn2CCCNC1CCOC2(CCOCC2)C1 (stereo not given) | 68.4 |
| Cc1ccc2c(c1)CCC21CCN(CCO)CC1 | 15.58 |
| CC(C)Nc1cc(N2CCC(n3cc(CCO)nn3)CC2)ncn1 | -78.28 |
| COc1nccc(N2CC[C@H](N3CCOCC3)[C@H](CCCO)C2)c1C#N | -24.24 |
| CCOC(=O)Cc1csc(NC(=O)c2cc(=O)c(OC)c[nH]2)n1 | -55.6 |
| Cc1cccc(CN(Cc2cccnc2)C2CC(C)(C)NC(C)(C)C2)n1.O=C(O)CC(O)(CC(=O)O)C(=O)O | 40.19 |
| Cc1ccc(S(=O)(=O)N2C[C@H](C3CC3)[C@@H](N)C2)cc1F | 14.36 |
| Cc1ccc(S(=O)(=O)N2CCN(C)C3(CCC(=O)N(C)CC3)C2)s1 (stereo not given) | -170.6 |
| CCOCCCNCc1cc2c(C)cc(C)cc2n2c(=O)n(C)nc12 | -70.5 |
| CN1CCN(CCNC(=O)C(OC2CCCC2)c2ccccc2)CC1 (stereo not given) | 38.55 |
| Cc1cc(C)c2cc(CNCc3ccc(C)o3)c3nn(C)c(=O)n3c2c1 | 62.16 |
| O=C(c1cccnc1SC/C=C/c1ccccc1)N1CC[C@H](O)C1 | -73.62 |
| CN(Cc1ccc(-n2cccn2)cc1)c1nc(N)nc2c1CCNCC2 | 57.31 |
| CC(=O)c1ccc(NC(=O)N[C@H](C(=O)O)C(C)C)cc1 | -95.29 |
| Cc1cc(C)c2cc(CNCc3ccco3)c3nn(C)c(=O)n3c2c1 | 74.31 |
| CCOc1cccc2c1OCC(=O)N(c1ccc(N(C)C)cc1)C2 | -248.2 |
| Cc1ccc(CN(Cc2[nH]cnc2C)C2CC(C)(C)NC(C)(C)C2)o1.O=C(O)CC(O)(CC(=O)O)C(=O)O | -80.85 |
| CN(C)CCn1ccnc1C1CCCN(c2cc(N)ncn2)C1 (stereo not given) | -56.5 |
| COCCN(Cc1ccccc1)C(=O)c1csc(-c2nnc[nH]2)n1 | -56.87 |
| Cc1nc(-c2ccco2)ccc1C(=O)NCCC(=O)N1CCCCC1 | -60.18 |
| Cc1cc2n(n1)CC(CNC1CCN(C3CC3)CC1)CN2 (stereo not given) | -73.71 |
| CCC1CN(CC(=O)NCCN(CC)CC)c2ccccc2S1 (stereo not given) | 75.77 |
| COc1ccccc1CNC(=O)COc1ccc2c(c1)OCC2O (stereo not given) | -166.7 |
| CN(C)CCN1CCO[C@@H]2CCN(C(=O)c3cccn3C)CC[C@H]21 | -62.97 |
| Cc1cc(F)ccc1S(=O)(=O)N1CCN(C)c2ccncc21 | 20.68 |

| SMILES | Percent Effect [%] |
| --- | --- |
| CS(=O)(=O)NCc1ncn2c1CN(C(=O)C1CCCCC1)CCC2 | -51.87 |
| CN(C)CCN1CCOCC12CCN(C(=O)C1CC1)CC2.O=C(O)C(F)(F)F.O=C(O)C(F)(F)F | -16.92 |
| Cn1cc(CN2C[C@H]3CCN(C(=O)c4cscn4)C[C@H]3C2)cn1.O=C(O)C(F)(F)F | -59.18 |
| NCc1ccccc1Sc1ccc(O)cc1.O=C(O)/C=C\C(=O)O | 55.63 |
| Cc1ncc(CNC(=O)Cc2cccs2)c(C2CCCN2C)n1 (stereo not given) | -27.86 |
| CC(C)Nc1ccnc(N2Cc3cnc(C(C)(C)C)nc3C2)n1 | 49.86 |
| COc1c(CNCc2ccccc2Cn2cccn2)c(C)nn1C | 54.96 |
| Fc1cccc(C2(CNC3CCCNC3)CCOCC2)c1 (stereo not given) | -89.15 |
| O=C(O)C(F)(F)F.OCCN1CCC2(CCc3cc(-c4ccoc4)ccc32)CC1 | 60 |
| O=C(NCCN1CCCCC1)C(c1ccccc1)N1CCCC1 (stereo not given) | 79.97 |
| COc1ccc(CCN)cc1-c1ccc(S(C)(=O)=O)cc1 | 18.27 |
| Fc1cccc(C2(CNC3CCOC4(CCOCC4)C3)CCOCC2)c1 (stereo not given) | 39.6 |
| Cc1cc(NCCN)nc(-c2ccccc2O)n1 | 78.32 |
| O=C(C1CCC1)N1CCC(C2CCN(Cc3ccc(Cl)cc3)C2)CC1 (stereo not given) | 64.14 |
| CC1CN(Cc2ccccc2)CCCN1CCCS(C)(=O)=O (stereo not given) | 50.52 |
| COc1ccc(-c2ncccc2C(=O)N2C[C@H]3CC[C@@H]2C3)cn1 | -112.3 |
| CNS(=O)(=O)CC(=O)NC(C)Cc1ccccc1Br (stereo not given) | -190.6 |
| Cc1nonc1CN(C)Cc1nc(-c2cccc(F)c2F)oc1C | -82.79 |
| COc1cc(N2C[C@@H]3COC[C@]3(COCc3ccccn3)C2)ncn1.O=C(O)C(F)(F)F.O=C(O)C(F)(F)F | -135.9 |
| Cc1ccoc1-c1nnc(CN2CCn3c(nnc3C(C)C)C2)o1 | -39.14 |
| COc1ccc(-c2c(C(C)C)nn3c(=N)c(C#N)n[nH]c23)cc1 | -149.3 |
| CC1(C)CC(N(Cc2cccnc2)Cc2cccc(F)c2)CC(C)(C)N1.O=C(O)CC(O)(CC(=O)O)C(=O)O | 75.47 |
| CCOCCN1CCN(C(C)C(=O)Nc2ccnn2C(C)C)CC1 (stereo not given) | -116 |
| Cc1ccc2c(c1)C1(CC2)CCN(CC(=O)O)CC1.O=C(O)C(F)(F)F | -81.36 |
